Our source for the Potency values is PubChem BioAssay (Tox21).

Structures are written as SMILES. Records with an inconclusive call do not appear. Entries that show only a call come without a potency. The source made the active and inactive calls. Calls come from the whole dose curve.
Potency is the fitted concentration of half-maximal effect.

The nature of this test: qHTS assay to identify small molecule agonists of the progesterone receptor (PR) signaling pathway - cell viability counter screen (AID 1346799). Note: nearly all actives have a fitted effect of over 45% in size. The conditions noted are these: PR-UAS-bla HEK293T viability, CellTiter-Glo luminescence, 16 h; series mostly up to 92.4 µM. An excerpt: National Center for Advancing Translational Sciences [NCATS]
NIH Chemical Genomics Center [NCGC]
U.S. Environmental Protection Agency [EPA]
National Institutes of Environmental Health Sciences [NIEHS]
National Toxicology Program [NTP]
U.S. Food and Drug Administration [FDA]
Progesterone receptor (PR), a nuclear hormone receptor, plays an important role in development, metabolic homeostasis and reproduction. It is activated by the steroid hormone progesterone. Endocrine disrupting chemicals (EDCs) and their interactions with steroid hormone receptors like PR causes disruption of normal endocrine function. To identify the compounds that stimulate PR signaling, a PR-UAS-bla GripTite cell line i.e. PR-UAS-bla HEK293T (Invitrogen, Carlsbad, CA, USA) containing a beta-lactamase reporter gene under the control of an UAS response element was used to screen Tox21 10K compound library. The cytotoxicity of the Tox21 compound library against the PR-bla cell line was tested in parallel by measuring the cell viability using CellTiter-Glo assay in the same wells.
Tox21 Assay Protocol Summary:
PR-UAS-bla HEK293T cells were dispensed at 3,000 cells/5 uL of assay medium containing 2% charcoal stripped FBS per well into black wall/clear-bottom 1536-well plates using a Multidrop Combi (ThermoFisher Scientific, Waltham, MA) dispenser. After the assay plates were incubated at a 37C and 5% CO2 for 6 hr, 23 nL of compounds dissolved in DMSO, positive controls or DMSO only was transferred to the assay plate by a Pintool station (Kalypsys, San Diego, CA). The plates were incubated at 37C and 5% CO2 for 16 hr. Then 1 uL of LiveBLAzer B/G FRET substrate was added using a Flying Reagent Dispenser (FRD, Aurora Discovery, San Diego, CA), the plates were incubated at room temperature for 2 hours, and fluorescence intensity was measured by an Envision plate reader (PerkinElmer, Shelton, CT). For cell viability readout that measures cytotoxicity, 4 uL/well of CellTiter-Glo reagent was added into the assay plates using a FRD. After 30 min incubation at room temperature, the luminescence intensity in the plates was measured using a ViewLux (PerkinElmer) plate reader.
In general terms: Quantitative high-throughput screening tests each substance at several concentrations.
In the case of `O=C(CO)[C@@H](O)[C@H](O)[C@H](O)CO`, the Potency entry was “inactive”.
On to `O=C(O)CNC(=O)c1ccccc1`, for which the Potency entry is “inactive”.
The result for `Cc1nc2ccc(CN(C)c3ccc(C(=O)N[C@@H](CCC(=O)O)C(=O)O)s3)cc2c(=O)[nH]1` reads “inactive”; that for `C=CCOCC(O)CO` (stereo not given), “inactive”; that for `NCCCC[C@H](N[C@@H](CCc1ccccc1)C(=O)O)C(=O)N1CCC[C@H]1C(=O)O`, “inactive”.
As for `CNCCO`, the entry is “inactive”; as for `NC(=O)N[C@@H](CCC(=O)O)C(=O)O`, “inactive”; as for `CN1CCC(=C2c3ccccc3CCc3cccnc32)CC1`, “inactive”.
Take `C=C(C)C(=O)OCC(O)CO` (stereo not given): the Potency entry was “inactive”.
The result for `CCN1C=CN(C)C1C` (stereo not given) reads “inactive”.
As for `CCOc1ccc2nc(S(N)(=O)=O)sc2c1`, the entry is “inactive”.
The result for `Cc1coc2ccccc2c1=O` reads “inactive”; that for `CC1OC1C1CCC2(C)OC2C1` (stereo not given), “inactive”.
Regarding `CCCCc1ccc2c(n1)[C@@H](c1ccc(OC)cc1C[C@H](C)C(=O)O)[C@H](C(=O)O)[C@H]2c1ccc2c(c1)OCO2`, the Potency entry was “inactive”.
As for `CCN(Cc1ccccc1)c1ccccc1`, the figure is 67.8 µM (active); as for `O=C(O)Cc1csc(-c2ccc(Cl)cc2)n1`, “inactive”.
As for `CCCC[N+](C)(CCCC)CCCC`, the entry is “inactive”.
As for `NC(=O)N1c2ccccc2CC(=O)c2ccccc21`, the entry is “inactive”; as for `CC(N)C12CC3CC(CC(C3)C1)C2` (stereo not given), “inactive”; as for `NCCCC(N)(C(=O)O)C(F)F` (stereo not given), “inactive”.
Regarding `CCCCCCCCCC[N+](C)(C)[O-]`, the Potency result was “inactive”.
In the case of `c1ccc2sc(SN3CCOCC3)nc2c1`, the Potency entry was “inactive”.
The result for `CCCCOCCOC(=O)CCCCCCCCC(=O)OCCOCCCC` reads “inactive”; that for `O=C(O)c1cc(C(=O)O)cc(C(=O)O)c1`, “inactive”.
The result for `CC(C)(N)C#N` reads “inactive”; that for `O=C(O)CCSCCC(=O)O`, “inactive”; that for `O=C1CCCCCCCCCCCCCCO1`, “inactive”.
Regarding `CCCCCCC1CCC(=O)O1` (stereo not given), the Potency entry is “inactive”.
As for `O=[N+]([O-])c1cncn1CCN1CCOCC1`, the entry is “inactive”; as for `CCCCCCC#CC(=O)OC`, “inactive”.
As for `CC(C)(C)C(=O)c1ccccc1`, the entry is “inactive”.
As for `CC(C)(C)c1ccc(-c2ccc(C(C)(C)C)cc2)cc1`, the entry is “inactive”; as for `CN(C)CCN(C)CCN(C)C`, “inactive”; as for `Nc1c2c(nc3c1CCC3)CCCC2`, “inactive”.
With `CC(C)(CCC(=O)O)C(=O)O`, the Potency result is “inactive”.
As for `Cc1onc(-c2c(Cl)cccc2Cl)c1C(=O)Cl`, the entry is “inactive”; as for `CCC(C(=O)NC(=O)NC(C)=O)c1ccccc1` (stereo not given), “inactive”.
`COc1cccc(OC)c1C(=O)N[C@@H]1C(=O)N2[C@@H]1SC(C)(C)[C@@H]2C(=O)O`: the Potency result was “inactive”.
As for `CC(=O)c1cnccn1`, the entry is “inactive”; as for `CC[C@H]1OC(=O)[C@H](C)[C@@H](O[C@H]2C[C@@](C)(OC)[C@@H](O)[C@H](C)O2)[C@H](C)[C@@H](O[C@@H]2O[C@H](C)C[C@H](N(C)C)[C@H]2O)[C@](C)(OC)C[C@@H](C)C(=O)[C@H](C)[C@@H](O)[C@]1(C)O`, “inactive”.
